Source: PubChem BioAssay AID492947 (National Center for Advancing Translational Sciences (NCATS), 2010)
Screen size: about 330,000 compounds; about 80 (0.02%) were called active. The call rests on the fitted dose curve; in most records, active means well fitted activation curve with a large enough effect; inconclusive means small, poorly fitted or top-dose-only effect; inactive means flat fitted curve, though single readings scatter. What follows is part of a selection rich in actives, with near analogues and random picks from the rest.

target: Beta-2 adrenergic receptor (Homo sapiens) (UniProt P07550); assay: qHTS assay of beta-arrestin-biased ligands of beta2-adrenergic receptor; settings: beta-arrestin recruitment to beta2AR, cell-based reporter; series mostly up to 46.1 µM; further: nearly all actives have a fitted effect of over 65% in size
Sequence (P07550 whole entry, looked up): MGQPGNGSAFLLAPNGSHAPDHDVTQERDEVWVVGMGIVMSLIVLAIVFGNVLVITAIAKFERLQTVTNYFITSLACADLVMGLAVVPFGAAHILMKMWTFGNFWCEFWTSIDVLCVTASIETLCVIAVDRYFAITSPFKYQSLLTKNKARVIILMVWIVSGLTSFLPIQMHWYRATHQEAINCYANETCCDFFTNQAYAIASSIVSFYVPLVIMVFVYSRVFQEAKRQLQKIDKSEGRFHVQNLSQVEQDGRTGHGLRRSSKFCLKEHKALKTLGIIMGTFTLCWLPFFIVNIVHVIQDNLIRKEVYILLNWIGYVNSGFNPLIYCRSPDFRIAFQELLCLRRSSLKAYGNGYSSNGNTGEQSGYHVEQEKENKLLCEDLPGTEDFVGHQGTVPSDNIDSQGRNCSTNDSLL
Excerpt: NIH Molecular Libraries Probe Production Network [MLPCN]
NIH Chemical Genomics Center [NCGC]
PI: Bryan Roth and Bob Lefkowitz
The concept of biased agonism is an emerging concept of molecular pharmacology which proposes that seven transmembrane receptors (7TMRs) or G protein-coupled receptors (GPCRs), exist in multiple signaling conformations and complexes and that ligands (either agonists or antagonists) can induce signaling biased responses for distinct signal transduction cascades.
Furthermore, accumulating evidence over the last decade has drawn attention to a novel function of beta-arrestins as signal transducers that scaffold various signaling molecules upon activation of 7TMRs. […] This beta-arrestin-biased signaling presumably leads to distinct physiological outcomes from those by G protein activation.
Additionally, the active receptor conformations which […] on this beta-arrestin signaling are likely different from those activating G protein signaling
The goal of this screening project will be to discover and optimize novel beta-arrestin-biased ligands for beta2-AR signaling. A luminescent cell-based assay for beta2-AR-mediated agonism, known as the Tango assay, has been validated in which ligand binding of a recombinant beta2-AR and subsequent recruitment of a recombinant beta-arrestin lead to the release of the transcriptional activator tTA, which upregulates transcription of a tTA-responsive luciferase gene. […] Compounds were screened as a concentration-titration series that ranged from 46 microM to 0.6 nM.
NCGC Assay Protocol Summary:
Tango cells were dispensed into white, solid, tissue-culture-treated 1536-well plates at 1500 cells/well in DMEM, containing 1% fetal bovine serum (FBS). Then, 23 nL of compounds or DMSO were delivered to each well using a pin tool. Plates were incubated at 37 degrees C, 5% CO2 for 18 hr. Then 2.5 uL luminescent substrate mix (in-house prepared: 150 mM Tris-Cl, pH 7.6, 3 mM MgCl2, 1% Triton X-100, 5 mM DTT, 0.5 mM CoA, 0.15 mM ATP, 0.44 mM D-luciferin, final concentrations) was added to each well. Plates were then incubated for 15 minutes at room temperature, and subsequently measured on a ViewLux plate reader for luminescent signal using a clear filter with a 10 second exposure and 2x binning. The %Activity was determined from the corrected luminescence values.
Concentration-response curves were fitted to the signals arising from the resulting luminescence. The concentration-effect curves were then classified based on curve quality (r2), response magnitude and degree of measured activity, and compounds were subsequently categorized based on their curve class.
Keywords: biased agonism, beta2-AR, beta-arrestin, GPCR, 7TMR, Tango, luminescence, MLSMR, MLPCN, NIH Roadmap, qHTS, NCGC

Potency, inactive:
CCOC(=O)N/N=C1\CC(C)S(=O)(=O)c2ccc(Cl)cc21 (centres undefined)
CC(C)[C@H](NC(=O)c1ccc(F)cc1)C(=O)OCC(=O)NC(=O)c1cccn1C
CC1(c2ccc(Cl)cc2Cl)NC(=O)N(CC(=O)Nc2cccnc2Cl)C1=O (centres undefined)
COc1ccc(OC)c(NC(=O)c2sc3nc(C)cc(C)c3c2N)c1
COC(=O)[C@H](CC(C)C)NC(=O)N1CCCCC1C (some centres undefined)
CC1Cc2ccccc2N1C(=O)Cn1cnc2ccccc2c1=O (centres undefined)
CCN(CC)Cc1csc2ccc(Br)cc12
Cc1ccc(NN=Nc2nc3c([nH]2)c(=O)n(C)c(=O)n3C)cc1
Cc1ccc(S(=O)(=O)N2CCN(C(=O)CCC(=O)NC3CCCc4ccccc43)CC2)cc1 (centres undefined)
CCOc1cc2[nH]c(=S)n(CCCN3CCCC3=O)c(=O)c2cc1OCC
Cc1c(Cl)cccc1NC(=O)NCc1ccc(C)n1C
COc1ccc(CNC(=O)C(C)NCc2ccccc2Cl)cc1 (centres undefined)
CC1(C)CC(N(Cc2ccccc2)C(=O)Cc2ccccc2)CCO1 (centres undefined)
COc1ccc(Cn2c(-c3ccc(Cl)cc3)c[n+]3ccccc23)cc1
O=C(c1cc2ccccc2o1)N1CCN(c2cccc(C(F)(F)F)c2)CC1
CN(c1cccc(NC(=O)c2ccc(CN3CCc4ccccc4C3)cc2)c1)S(C)(=O)=O
CC(=O)c1cccc(NC(=O)CN2C(=O)c3cccnc3Oc3ccc(Cl)cc32)c1
Cc1ccc(SCC(=O)NNC(=O)c2ccc(S(C)(=O)=O)cc2)cc1
FC(F)(F)c1cc(C(F)(F)F)c2ccc(N3CCN(c4ccccc4)CC3)nc2n1
COc1ccc(/C(O)=C2/C(=O)C(=O)N(CC3CCCO3)C2c2ccc(OC)c(OC)c2)cc1 (centres undefined)
CC(=O)N/C(=C\c1ccccc1)C(=O)OC(C)C(=O)N(C)c1ccccc1 (centres undefined)
CCN(CC(=O)Nc1ccccc1C(F)(F)F)C(=O)CSCc1c(C)noc1C
COc1ccc(OC)c(CNC(=O)Cn2nc(C)c3c(C)n(-c4ccc(C)cc4)nc3c2=O)c1
CCOC(=O)c1sc(N)c(C#N)c1COC(=O)C1=COCCO1
CC(C)OCCCNC(=O)c1ccc(C2SCC(=O)N2Cc2ccco2)cc1 (centres undefined)
CC(C)CC[n+]1ccn(C2=C([O-])c3ccccc3C(=O)/C2=N\S(=O)(=O)c2ccccc2)c1
COc1ccc2c(-c3ccccc3)cc(SCC(=O)N(C)C3CCS(=O)(=O)C3)nc2c1 (centres undefined)
CCOC(=O)N1CCC(NC(=O)CCc2cn(C)c3ccccc23)CC1
CCN(c1ccccc1)S(=O)(=O)c1ccc(C(=O)Nc2ccccc2OC)cc1
CSc1nc2nc3c(c(=O)n2[nH]1)CCC3
C/C(=N\NC(=O)c1cc2c(s1)CCC(C)C2)c1cccnc1 (centres undefined)
COc1ccc(OCC(=O)NCCc2ccc(S(N)(=O)=O)cc2)cc1
CC1CCN(c2oc(-c3ccccc3F)nc2C#N)CC1
COC(=O)CN1C(=O)C(C)(C)Oc2ccc(C(=O)Nc3cccc(OC)c3)cc21
CCC(C)NC(=O)c1nn(C)c(=O)c2ccccc12 (centres undefined)
Cc1ccc(/C=N/NC(=O)CN2CCN(Cc3ccccc3)CC2)s1
O=S(=O)(O)CCN1CCOCC1
COC(=O)C(C)n1cnc2c(nnn2-c2ccc(F)cc2)c1=O (centres undefined)
CCOC(=O)CC1COCCN1C(=O)c1cc(COc2ccc(F)c(F)c2)on1 (centres undefined)
Cc1ccc(NC(=S)NCCc2ccc(Cl)cc2)c(C)c1
CCOC(=O)N1CCC(N(CCOC)C(=O)Nc2ccc(C)c(C)c2)CC1
CCCN1CCN(C(=O)Cn2ncc3ccccc32)CC1
Cc1nc2ccc(NC(=O)C3CCCCC3)cc2s1
CC(=O)Oc1ccc(-c2cccc(C(=O)N3CCCCC3)c2)cc1
Cc1cc(C)c(C#N)c(SCC(=O)NN2CC(=O)N(c3ccccc3F)CC2=O)n1
COc1cccc(N(CC(=O)NC2CCCC2)C(=O)CCCC(=O)Nc2ccccn2)c1
CC1CCCC(NC(=O)c2cc(-c3ccncc3)nc3ccccc23)C1C (centres undefined)
O=C(Nc1ccccc1F)C1C2C=CC3(O2)C1C(=O)N(c1cccnc1)C3C(=O)NC1CCCCC1 (centres undefined)
COc1ccc(CS(=O)/C(Cl)=C(/Cl)C(=O)Nc2ccc(OC)nc2)cc1 (centres undefined)
